Bioassay records from PubChem.
SW480 rerep – inducers of DNA re-replication in SW480 colon cancer cells | SW480 DNA re-replication, Hoechst DNA content imaging, 48 h | Potency, µM (highest dose often 46.1 µM), for the others: at the highest dose re-replication activation, usual class: activators | 1.8% of 340,000 active; further: % of control where 0% means no effect; nearly all actives have a fitted effect of over 55% in size
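DNA re-replication was detected as more nuclei of elevated Hoechst intensity after 48 hr exposure to compound (23 nL pinned per well of 250 cells).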
KB-V1 cytotox – kills drug-selected multidrug resistant KB-V1 cells | KB-V1 MDR cells viability, CellTiter-Glo, 72 h | Potency, µM (highest dose often 46.1 µM), most hits filed as cytotoxic | 3.4% of 400,000 active | AID 1347076; further: on the % scale 0 is the no-effect control and ±100 the full control effect; nearly all actives have a fitted effect of over 60% in size
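KB-V1 MDR subline cells in DMEM (phenol-red free, 10% FBS) exposed to compounds in qHTS concentration series for 72 h at 37 degrees C. Viability read by CellTiter-Glo luminescence; concentration-effect curves fitted after normalization and correction.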
ELG1 repair inh – ELG1-dependent DNA repair inhibition; Potency, µM (highest dose often 46.1 µM), without a hit: top-dose activity change, negative = inhibition, actives largely listed as inhibitors; AID 504467; HEK293T ELG1-luciferase reporter, luminescence, 16 h; DNA damage induced by 5-fluorouridine; 2.3% of 330,000 active; further: on the % scale 0 is the no-effect control and ±100 the full control effect; nearly all actives have a fitted effect of over 55% in size
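Overnight (16 hr) co-exposure of 2,000 cells/well to 5-fluorouridine and compound at 37 °C preceded detection. Luciferase was quantified via ONE-Glo luminescence; loss of signal denotes inhibition.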
MCF10A rerep – inducers of DNA re-replication in MCF 10A breast cells | MCF 10A DNA re-replication, Hoechst nuclear intensity, 48 h | Potency, µM (highest dose often 46.1 µM), inactives show top-dose activity, positive = re-replication, actives largely listed as activators | 2.9% of 350,000 active | AID 624296; further: % of control where 0% means no effect; nearly all actives have a fitted effect of over 50% in size
KB-3-1 tox – KB-3-1 parental cell cytotoxicity | KB-3-1 viability, CellTiter-Glo ATP luminescence, 72 h | Potency, µM (highest dose often 46.1 µM), hits mostly cytotoxic | 1.4% of 400,000 active; further: on the % scale 0 is the no-effect control and ±100 the full control effect; nearly all actives have a fitted effect of over 60% in size
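Multi-concentration cytotoxicity screen in KB-3-1 cells grown in DMEM lacking phenol red with 10% FBS. After 72 h at 37 °C with compound, ATP-dependent luminescence was recorded.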
The depositor's hits bear a star; i = inactive; ? = inconclusive; . = not tested or not shown; ! = a repeat was not active; [ ] = remark or other dose. Sampled rows, rich in hits. Any-hit rate of the full collection: about 8.2%. The call rests on the fitted dose curve; in most records, active means well fitted curve in the direction sought with a large enough effect; inconclusive means small, poorly fitted or top-dose-only effect, or another doubt; inactive means no such curve, though single readings can be large; an effect the other way counts as inactive or inconclusive. Potency means the concentration at half of the fitted maximal effect.

SMILES | SW480 rerep | KB-V1 cytotox | ELG1 repair inh | MCF10A rerep | KB-3-1 tox
COC(=O)C1=C(c2ccc3ccccc3c2)C[C@@H]2CC[C@H]1N2C(=O)N1CCOCC1 | 0.4% | i | -11.8% | ? | i
CN1CCCC1c1cccnc1 (centres undefined) | -0.5% | i | . | -1.2% | i
COC(=O)C1=C(c2cc3ccccc3o2)C[C@@H]2CC[C@H]1N2C(=O)NCCNC(C)=O | 6.5% | i | . | -6.8% | i
O=C(COc1ccccc1Cl)N1CCN(CCc2ccccn2)CC1 | . | i | . | . | i
Oc1ccccc1/C=N/[n+]1ccccc1 | -11.2% | i | 0.0% | -2.0% | i
O=C(CCc1nc(C2=CCN(Cc3cccc(Cl)c3)CC2)no1)Nc1ccccc1F | . | i | . | . | i
CN1/C(=C\C=C2C(=O)NC(=O)NC2=O)C(C)(C)c2ccccc21 | 7.7% | ? | ? | 12.3% | 5.17µM*
O=C(NN1C(=O)C2C3C=CC([C@H]4CC34)[C@@H]2C1=O)c1ccc(Br)cc1 (some centres undefined) | -8.0% | ? | ? | -0.5% | i
CCc1ccccc1NC(=O)CN1CCN(C(=O)COc2ccccc2C#N)CC1 | -8.8% | ? | ? | ? | i
O=C(Oc1ccc2ccc(OC(=O)N3CCCCCC3)cc2c1)N1CCCCCC1 | 4.6% | i | ? | ? | i
O=C1NC(=O)C(=Cc2ccc(SC3CCCCC3)o2)C(=O)N1 | ? | i | ? | 20.6µM* | i
Cc1cc(N2CCCC2)ccc1C=C(C#N)C#N | -13.9% | i | -13.3% | 0.5% | i
C[C@]12CC[C@H]3[C@@H](CC=C4C[C@@H](O)CC[C@@]43C)[C@@H]1CC[C@@H]2O | -2.6% | . | . | 2.1% | .
COc1ccc(OCC(=O)N2CCN(Cc3c[nH]c4ccccc34)CC2)cc1 | -2.8% | 16.4µM* | ? | 15.2% | i
CN(C)S(=O)(=O)c1ccc(C(=O)NNc2nc(-c3ccccc3)c3cc(Br)ccc3n2)cc1 | 13.6% | ? | 23.1µM* | 4.5% | i
O=c1[nH]c2ccccc2n1C1CCN(CCCC(c2ccc(F)cc2)c2ccc(F)cc2)CC1 | -17.4% | 11.6µM* | ? | ? | ?
CC(C)(C)c1ccc(OCC(=O)Nc2ccc(Cl)cc2C(=O)c2ccccc2)cc1 | . | i | . | . | i
NC(=O)c1cn(C2OC(CO)C(O)C2O)c2ncnc(N)c12 (centres undefined) | 0.058µM* | 0.0073µM*! | 0.103µM* | ? | 0.0206µM*
O=[N+]([O-])c1cccc(C2N3CCCN23)c1 (centres undefined) | -77.9% | i | 8.9% | -4.9% | i
COc1ccc(C)cc1NC(=O)c1c(C)nn(Cc2ccccc2)c1Cl | ? | ? | 14.6µM* | ? | i
C=CCc1cc(C=C2C(=O)N(C)C(=O)N(C)C2=O)cc(OCC)c1OCc1ccccc1 | 3.9% | 16.4µM* | -2.7% | ? | ?
Clc1cccc(/C=N\Nc2nccs2)c1 | -1.9% | ? | ? | 5.8µM* | i
CCOc1cc(/C=N/NC(=O)c2cccs2)ccc1OC(=O)N1CCOCC1 | -2.5% | i | ? | 20.7% | i
CC12CCC3C(CCC4(O)CC(O)CCC34C=O)C1(O)CCC2C1=CC(=O)OC1 (centres undefined) | ? | ? | . | ? | 1.3µM*
CN1CCN(CCOC2c3ccccc3CSc3ccc(Cl)cc32)CC1 (centres undefined) | ? | ? | -22.0% | 23.1µM* | ?
SMILES | SW480 rerep | KB-V1 cytotox | ELG1 repair inh | MCF10A rerep | KB-3-1 tox
COC(=O)C1=C(C(=O)OC)C2OC1c1cc3ccccc3cc12 | 13µM* | i | . | ? | i
COC(=O)Nc1nc2ccccc2[nH]1 | ? | 3.66µM* | . | ? | 10.3µM*
COP(=O)(OC)c1nc(-c2cccc3ccccc23)oc1NCCc1ccccc1 | ? | ? | ? | 20.6µM* | i
COc1ccc(NS(=O)(=O)c2cc(NC(=O)COc3ccccc3)ccc2N2CCOCC2)cc1 | -2.6% | i | ? | -3.0% | i
Cc1nn(Cc2ccccc2)c(Cl)c1C(=O)OCC(=O)Nc1cccc2ccccc12 | -0.9% | 16.4µM* | 22.4% | ? | ?
O=C(Cc1ccc(N(CCCl)CCCl)cc1)NC(Cc1ccc(Cl)cc1)C(=O)O (centres undefined) | 1.4% | i | -4.0% | -5.8% | i
CC(C)Sc1nnc([C@@H](N)Cc2c[nH]c3ccccc23)o1 | -4.4% | 18.4µM* | -7.4% | 13.6% | i
COc1cc(C2c3cc4c(c(O)c3CC3COC(=O)C32)OCO4)cc(OC)c1O (centres undefined) | . | 0.184µM* | . | . | 0.0164µM*
Nc1c2c(nc3sc4c(c13)CCCCC4)CCCC2 | -2.2% | ? | ? | ? | 29.1µM*
CC(C)c1ccc(N(C(=O)c2csnn2)C(C(=O)NC2CCCC2)c2ccncc2)cc1 (centres undefined) | -7.5% | i | ? | 3.2% | i
CCCCCn1c(=O)c(C(=O)Nc2cccc(C)n2)c(O)c2ccccc21 | -4.3% | ? | 18.0% | 1.3% | i
OCC[n+]1c2ccccc2nc2ccc(N3CCOCC3)cc21 | -22.0% | i | 23.1µM* | -4.2% | i
C/C=C/C(=O)OCC(=O)Nc1ccc(OC)c(Cl)c1 | -1.0% | i | 3.3% | ? | i
Clc1ccc2c(c1)C(OC1CN3CCC1CC3)c1ccccc1CS2 (centres undefined) | ? | 16.4µM* | ? | ? | ?
Cc1cccc(CN2CCN(Cc3ccc(Cl)cc3)CC2)c1 | ? | ? | ? | 7.31µM* | i
O=[N+]([O-])c1ccc(-c2ccccc2)c([As](=O)(O)O)c1 | 15.8% | i | 11.5% | 23.1µM* | i
O=C1C=C2C=CC3C[C@@]2(O1)C1CCCCN31 (some centres undefined) | ? | . | . | 21.1µM* | .
O=C(CN1CCCC1)Nc1ccc(NC(=O)Nc2ccccc2)cc1 | -4.1% | i | ? | -0.4% | i
NC1=C(Br)C(=O)c2ccccc2C1=O | -58.6% | 11.6µM* | 23.1µM* | ? | ?
COc1ccc(OC)c(CN2CCN(C(=O)COc3cccc(C)c3)CC2)c1 | 0.3% | i | -8.4% | 2.0% | i
CCCCOC(=O)c1ccc(NC(=O)c2c(O)[nH]c(=O)[nH]c2=O)cc1 | -8.2% | i | . | -3.0% | i
C#CCOc1ccc(OC)cc1C(c1c(C)[nH][nH]c1=O)c1c(C)[nH][nH]c1=O | -4.9% | i | -8.9% | ? | i
COc1cc(-c2ccc(-[n+]3nc(-c4ccccc4)nn3-c3ccc([N+](=O)[O-])cc3)c(OC)c2)ccc1-[n+]1nc(-c2ccccc2)nn1-c1ccc([N+](=O)[O-])cc1 | ? | . | . | -1.4% | .
